# Sampled rows, rich in hits. Any-hit rate of the full collection: about 2.1%.
# INS-1E GSIS act: primary screen for activators of insulin secretion dependent on glucose, INS-1E cells, GLuc reporter luminescence; activation, % at 16.6 µM; 0.61% of 370,000 active; INS-1E GLuc reporter insulin secretion, 2-3 h;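 active means lowest replicate activation of at least 40%, so every replicate reaches that level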;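 further: 0% = median of neutral control wells and 100% = median of IBMX positive control wells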
# NSD2 inh: blocks human histone methyltransferase NSD2 | O96028 | NSD2 peptide methylation, AlphaScreen, 120 min | inhibition, % at 12.5 µM | 0.54% of 310,000 active; in the data active means inhibition above about 50%
# AF4-AF9 inh: inhibitors of human MLL-AF4/AF9 interaction. P42568. AlphaScreen, biotin-AF4 peptide binding to FLAG-AF9. inhibition, % at 10 µM. 0.47% of 350,000 active;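 active means every replicate reaching a set inhibition limit, whatever the replicate mean, cut at about 25% in these data; inconclusive means mean inhibition reaches that limit but some replicates miss it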;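 further: 0% = plate neutral control median and 100% = total signal loss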
# Target sequence (P42568 whole entry, looked up): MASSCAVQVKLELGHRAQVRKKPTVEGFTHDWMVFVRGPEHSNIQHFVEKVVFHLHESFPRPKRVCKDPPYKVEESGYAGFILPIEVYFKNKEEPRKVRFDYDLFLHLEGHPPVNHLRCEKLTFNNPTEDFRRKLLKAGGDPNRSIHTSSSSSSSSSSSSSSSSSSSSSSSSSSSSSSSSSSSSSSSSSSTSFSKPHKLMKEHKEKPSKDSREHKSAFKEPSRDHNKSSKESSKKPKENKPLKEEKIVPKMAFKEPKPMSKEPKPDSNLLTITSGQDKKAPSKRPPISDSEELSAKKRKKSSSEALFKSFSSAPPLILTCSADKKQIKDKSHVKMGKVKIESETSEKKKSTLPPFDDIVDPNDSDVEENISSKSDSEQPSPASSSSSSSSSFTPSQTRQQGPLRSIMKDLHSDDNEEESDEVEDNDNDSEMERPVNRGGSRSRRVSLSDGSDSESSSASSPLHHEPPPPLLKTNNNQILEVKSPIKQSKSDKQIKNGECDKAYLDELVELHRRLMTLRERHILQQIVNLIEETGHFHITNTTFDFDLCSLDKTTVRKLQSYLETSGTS
# Env fusion inh: inhibitors of HIV Env-mediated cell fusion; HeLa-JRFL Env/CEM21 cell fusion, luciferase; inhibition, % at 12.3 µM; 1.1% of 360,000 active; AID 651610;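 active means mean replicate inhibition score of at least 50 and every replicate individually at or above 50; inconclusive means only one of the two criteria met; inactive means mean below 50 and not all replicates reaching 50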;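 further: 0% = plate neutral controls and 100% = maraviroc near 300 nM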
# PGC1a acetyl inh: modulators of PGC1a acetylation; U2OS PGC1a acetylation, AlphaScreen anti-acetyl-lysine; with virally co-expressed GCN5 acetyltransferase; inhibition, % at 15.6 µM; 0.17% of 350,000 active;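 active means every replicate shows inhibition of at least 40%; inconclusive means mean inhibition at least 40% but some replicate below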;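 further: 0% = neutral control wells and 100% = positive control wells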
# The depositor's hits bear a star; ? = inconclusive; . = no result shown; [ ] = another dose, or the depositor's remark.
SMILES,INS-1E GSIS act,NSD2 inh,AF4-AF9 inh,Env fusion inh,PGC1a acetyl inh
CCNC(=O)C[C@@H]1CC[C@@H]2[C@H](COc3ccc(NC(=O)Nc4cccc(OC)c4)cc3C(=O)N2C)O1,9,.,.,-14[16.7 µM],-6
CCN(CC(=O)NCc1ccc(Cl)cc1)C(=O)CSc1cc(C)ccc1C,-23,-2,-10,10,4
CCOC(=O)C1(Cc2cccc(OC)c2)CCN(Cc2ccon2)CC1,-11,-3,-31,-1,0
COc1ccc(NC(=O)Nc2ccc3c(c2)C(=O)N([C@H](C)CO)C[C@H](C)[C@H](CN(C)Cc2ccc4c(c2)OCO4)OCCCC[C@H](C)O3)cc1,-23,.,19,68*[16.7 µM],1
CCOc1ccccc1NC(=O)c1nc(S(=O)(=O)Cc2cccc(C)c2)ncc1Cl,-7,1,1,-21,.
COc1ccc2nc3ccccc3nc2c1NC(=O)c1ccc(Cl)cc1,70*,-1,.,-4,0
COc1ccc(/C=C/c2nc(S(=O)(=O)c3ccccc3)c(NCCCN(C)C)o2)cc1OC,59,-4,-5,74*,1
O=C(Nc1cccc(-c2cnc3ccccc3n2)c1)c1ccccc1,0,7,.,-35,3
CC(C)(C)c1nc2ccc(Cl)cn2c1CC1CCCCC1,53*,.,-1,2,-6
COc1ccc(CCNC(=O)C(=O)NCC2CCCN2S(=O)(=O)c2cccs2)cc1 (stereo not given),-17,-2,0,.,10
COc1cc(/C=N/n2nnnc2N)ccc1OCc1c(C)no[n+]1[O-],63,18,.,.,.
CN(C[C@H](c1ccccc1)N(C[C@H](Cc1ccccc1)N(CCc1ccccc1)N=O)N=O)N=O,-6,.,5,32,.
O=[N+]([O-])c1cccnc1Oc1cccnc1,-6,0,-12,4,4
c1ccc(CNCCC(Cc2ccccc2)c2ccco2)cc1 (stereo not given),.,2,6,-300,-21
O=C(COC(=O)C1(c2ccccc2F)CCCC1)NCc1ccc2c(c1)OCO2,-23,-1,.,36,.
Cc1cc(C(=O)NC2CCCc3c2cnn3-c2ccc(C(C)(C)C)cc2)nn1C (stereo not given),-23,0,2,82*,15
NC(=O)C1CCN(C2=C(Cl)C(=O)c3ccccc3C2=O)CC1,.,88*,.,-141,-66
COc1ccc(/C=C/C(=O)NC(=S)N2CCCCC2)cc1OC,13,-4,-2,8,24
Nc1cc(=O)[nH]c(SCC(=O)Nc2ccc([N+](=O)[O-])cc2)n1,2,2,-18,9,-4
CCCC(O)(CCC)C(=O)NN1CCCCC1,10,-1,3,.,9
CS(=O)(=O)N1CCCCC1c1cc(C(=O)Nc2cccc(C#N)c2)no1 (stereo not given),41*,1,-1,13,-14
C[C@@H]1CN([C@H](C)CO)C(=O)c2cc(N(C)C)ccc2O[C@@H]1CN(C)Cc1ccc(Oc2ccccc2)cc1,-31,.,52*,24[16.7 µM],-25
CC1CCCC(NC(=O)COC(=O)c2cccc(NS(=O)(=O)/C=C/c3ccccc3)c2)C1C (stereo not given),-21,2,0,19,-1
COc1ccc([N+](=O)[O-])c(S(=O)(=O)c2ccc(Cl)cc2)n1,59*,-3,-2,16,45*
C[C@@H](NC(=O)C[C@@H]1C[C@@H]2c3cc(NC(=O)Nc4ccccc4F)ccc3O[C@@H]2[C@@H](CO)O1)c1ccccc1,105*,.,-1,15[16.7 µM],4
SMILES,INS-1E GSIS act,NSD2 inh,AF4-AF9 inh,Env fusion inh,PGC1a acetyl inh
O=C(CSc1nc2ccccc2c(=O)n1Cc1ccccc1)NCc1ccco1,81*,1,.,7,-5
O=C(Cn1cncn1)c1ccccc1,18,0,2,6,-1
CCC(=O)N1CC2(CN(Cc3ccccc3Cl)C2)c2c([nH]c3cc(OC)ccc23)[C@H]1CO,-6,.,30*,.,-4
C[C@@H](NC(=O)C[C@H]1C[C@@H]2c3cc(NS(=O)(=O)c4ccc(F)cc4)ccc3O[C@@H]2[C@H](CO)O1)c1ccccc1,-12,.,1,86*[16.7 µM],-3
CCN(CC)C(=O)C1(P(=O)(c2ccccc2)c2ccccc2)CCC1,90*,0,.,21,6
O=C(C[C@@H]1CC[C@H]2[C@@H](COC[C@@H](O)CN2C(=O)c2ccc(F)cc2)O1)NC1Cc2ccccc2C1,-1,.,-1,67*[16.7 µM],22
CCN1CCN(Cc2ccc(NC(=O)c3ccc(C)c(NC(=O)C[C@@H]4NC(=O)[C@H](Cc5ccccc5)NC4=O)c3)cc2C(F)(F)F)CC1,-4,.,6,15,5
Nc1ccc(N2CCCCC2)c2nonc12,24,83*,11,-11,4
Cc1cc2nc(-c3ccc(Cl)cc3)c(Cc3ccsc3)n2c(C)c1Br,100*,.,-1,-7,.
CC1Cc2ccccc2N1c1ncnc(N)c1[N+](=O)[O-] (stereo not given),-16,9,0,65*,.
Cc1cc(C)nc(Sc2ccc(/C=C(\C#N)C(N)=O)o2)n1,-5,0,5,.,.
S=c1nc[nH]c2c1cnn2Cc1ccccc1,5,1,3,-1,45*
CO[C@@H]1CN(C)C(=O)c2cc(NC(=O)c3ccc4c(c3)OCO4)ccc2OC[C@@H](C)N(CC2CC2)C[C@H]1C,-10,.,-1,3[16.7 µM],105*
COc1ccc2c3c(n(C)c2c1)[C@@H](CO)N(C(=O)C1CCC1)CC31CCN(Cc2cccc(F)c2)CC1,-19,.,29*,.,.
CC1CC(C)CN(C(=O)COC(=O)c2cccc([N+](=O)[O-])c2)C1 (stereo not given),-11,2,-1,8,-8
CCc1ccc(C(=O)Nc2cccnc2Oc2ccc(Cl)cc2)cc1,-3,33,-4,1,87*
S=C(N/N=C/c1ccc(Br)cc1)N1CCCCC1,5,1,-4,-82,7
Cc1cccc(N(C)c2cc(-c3ccc(F)cc3)nc3ccnn23)c1,.,-14,-16,63*,-8
COc1ccccc1NC(=O)N[C@H]1CC[C@H](CC(=O)N[C@@H](C)c2ccccc2)O[C@H]1CO,5,.,-1,-2[16.7 µM],9
Cc1ccc(C(C(=O)NC2CCCCC2)N(CC2CCCO2)C(=O)CNC(=O)c2ccco2)cc1 (stereo not given),-8,8,.,.,-3
CCCCNc1nc(N)ncc1[N+](=O)[O-],55*,2,1,-9,.
Cc1cc(/C=N/NC(=O)c2ccsc2)c(C)n1-c1cnccn1,-2,-3,-1,2,.
COc1ccc2c(c1)Cc1sc(NC(=O)c3ccco3)nc1-2,.,26,.,.,-1
Cc1ccc(C=Nc2ccc(N(C)C)cc2)o1,-16,4,59*,.,13
CCCCOC(=O)c1cc(-c2ccc(/C=N/n3cnnc3)o2)ccc1Cl,58*,5,.,-18,5
